Data on eight molecules can be found in PubChem BioAssay.

A short description of test [1]: P. berghei load reduction in hepatocytes – cell-based, HepG2, luciferase luminescence, HepG2 viability, primary screen (AID 624349; in the data active = parasite load remaining mostly below about 12%, no sharp cut-off; inactive = mostly above about 10%;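 also: 100% = mean of DMSO negative control wells on the same plate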). The settings on record: P. berghei liver stage in HepG2, luciferase luminescence, concentration not given here; parasite load remaining: stronger effect = lower value; viability: measured here: HepG2 viability without parasites.
A short description of test [2]: EMT-state selective cytotoxicity in co-culture – imaging, PC-3E GFP, TEM4-18 mCherry, primary screen (AID 1345086).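 As to all read-outs here: cells exposed to compound for 72 h before imaging.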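 As to red/green cell ratio (normalised): normalised mesenchymal count divided by normalised epithelial count so high means epithelial killing.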 Particulars: PC-3E GFP / TEM4-18 mCherry co-culture, imaging cell counts, at 1 µM; for red/green cell ratio (normalised): actives lie on both sides, counts scaled to control wells, 1 = unselective.
Test [3] is described as follows: viability loss with induced miR-34 in A549 – imaging, A549 dox-inducible miR-34, nuclei and caspase counts, primary screen (AID 1347080;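 active = compounds whose cell count with miR-34 switched on is under 0.7 times the count with it off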). Particulars: A549 miR-34 inducible, Hoechst nuclei count, 48 h.
Test [4] in a line: MELAS cybrid and Rieske KO viability enhancers – cell-based, MELAS cybrids, Rieske KO mouse fibroblasts, CellTiter-Glo, primary screen (AID 1508586;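 active = mean z-score across replicates of 1.96 or higher in either the MELAS or the Rieske mutant cell line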;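 also: z relative to plate mean and SD of compound and empty wells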). The settings on record: low glucose.
In test [5] the target is NAD(+) hydrolase SARM1 (Homo sapiens) (UniProt Q6SZW1). Put plainly: blocking NAD cleavage by SARM1 SAM-TIR – cell lysate, NAD-Glo luminescence (AID 1508614;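 active = compound whose remaining NAD level is above about 45 nM, limit read from the data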;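 also: higher remaining NAD means stronger inhibition of SARM1 NADase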). Particulars: SAM-TIR HEK293T lysate NADase, at 1 µM, stronger effect = higher value.
A short description of test [6]: blockers of polyQ-driven CASP3 activation – cell-based (AID 1583). Particulars: polyglutamine-induced caspase-3 activation, cell assay; stronger effect = higher value;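 tested at 10 µM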.
Test [7] can be described thus: yeast 75Q aggregation reduction – 75Q-TubU reporter (AID 1593). Particulars: Yeast 75Q polyglutamine aggregation reporter.
The nature of test [8]: restoration of touch response, mutant HTT neurons – whole organism, C. elegans mechanosensory neurons, N-terminal huntingtin (AID 1599). Particulars: C. elegans polyQ-huntingtin mechanosensory neurons, stronger effect = higher value.
A short description of test [9]: blockers of cytochrome c efflux from mitochondria – biochemical, purified mitochondria (AID 1603).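 Also: mouse liver mitochondria challenged with calcium chloride; signal normalized to the plate average as 100%.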 The settings on record: stronger effect = lower value.
The nature of test [10]: polyglutamine aggregate formation blockers (AID 1604). The settings on record: polyglutamine-induced protein aggregation inhibition assay; stronger effect = higher value; tested at 2.5 µM.
The nature of test [11]: glutamate transport activators, MN-1 cells, MN-1 cell line (AID 1612).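 Also: tested at 1 µM final; 0% = mean of DMSO vehicle wells on each plate; positive means more glutamate uptake than control and negative means less.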 The settings on record: MN-1 motor neuron cells, stronger effect = higher value.
Test [12] can be described thus: GFP-Q80 aggregate reduction, neuronal-like cells, cell-based, NGF-treated PC12, GFPQ80 (AID 1614).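 Also: lower means fewer inclusions and 0 means no inclusions at all.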 Particulars: PC12 NGF-treated GFP-polyQ80 inclusion reduction.
A short description of test [13]: 75Q-TubH aggregate inhibition, S. cerevisiae, yeast (AID 1616). The settings on record: S. cerevisiae 75Q-TubH polyglutamine aggregation suppression; stronger effect = higher value.
Test [14] is described as follows: blockers of cellular phospholipid synthesis – cell-based, LOPAC library, screen 4, primary screen (AID 1347384; call rule not given here). Particulars: animal cells, phospholipid biosynthesis inhibition screen; at 10 µM.
The target of test [15] is Mitogen-activated protein kinase 7 (Homo sapiens) (UniProt Q13164). Put plainly: Gal4-ERK5 driven luciferase induction – cell-based, HTS, primary screen (AID 1508626;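 active = luciferase signal above three times the same-plate solvent-only control wells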;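 also: luciferase driven by Gal4-ERK5 fusion binding five Gal4 sites before minimal TATA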). The settings on record: HeLa Gal4-ERK5 transactivation, 18 h, at 5 µM, stronger effect = higher value.
Where [16] appears, read: measured here: epithelial PC-3E GFP cell survival.
The mark [17] stands for this setting: measured here: mesenchymal TEM4-18 mCherry cell survival.
The mark [18] stands for this setting: stronger effect = lower value, cell number ratio, induced over uninduced.
The mark [19] stands for this setting: measured here: relative caspase fold change +Dox/-Dox.
The mark [20] stands for this setting: measured here: total cells with miR-34 induction, stronger effect = lower value.
[21] abbreviates: measured here: total cells without miR-34 induction.

SMILES strings stand for the structures. “And” between values parts separate entries of the source, which are not always exact repeats. Equal entries are not always repeated. For some of these results: Potency and affinity values are given separately. The source made the active and inactive calls.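 The calls were made as follows, unless noted: active = compounds killing one labelled cell type while sparing the other, by normalised counts and ratio limits, not self-fluorescent; inactive = the rest.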

Chain of Mitogen-activated protein kinase 7 (Homo sapiens) (Q13164 whole entry, looked up, the tested form may be a part): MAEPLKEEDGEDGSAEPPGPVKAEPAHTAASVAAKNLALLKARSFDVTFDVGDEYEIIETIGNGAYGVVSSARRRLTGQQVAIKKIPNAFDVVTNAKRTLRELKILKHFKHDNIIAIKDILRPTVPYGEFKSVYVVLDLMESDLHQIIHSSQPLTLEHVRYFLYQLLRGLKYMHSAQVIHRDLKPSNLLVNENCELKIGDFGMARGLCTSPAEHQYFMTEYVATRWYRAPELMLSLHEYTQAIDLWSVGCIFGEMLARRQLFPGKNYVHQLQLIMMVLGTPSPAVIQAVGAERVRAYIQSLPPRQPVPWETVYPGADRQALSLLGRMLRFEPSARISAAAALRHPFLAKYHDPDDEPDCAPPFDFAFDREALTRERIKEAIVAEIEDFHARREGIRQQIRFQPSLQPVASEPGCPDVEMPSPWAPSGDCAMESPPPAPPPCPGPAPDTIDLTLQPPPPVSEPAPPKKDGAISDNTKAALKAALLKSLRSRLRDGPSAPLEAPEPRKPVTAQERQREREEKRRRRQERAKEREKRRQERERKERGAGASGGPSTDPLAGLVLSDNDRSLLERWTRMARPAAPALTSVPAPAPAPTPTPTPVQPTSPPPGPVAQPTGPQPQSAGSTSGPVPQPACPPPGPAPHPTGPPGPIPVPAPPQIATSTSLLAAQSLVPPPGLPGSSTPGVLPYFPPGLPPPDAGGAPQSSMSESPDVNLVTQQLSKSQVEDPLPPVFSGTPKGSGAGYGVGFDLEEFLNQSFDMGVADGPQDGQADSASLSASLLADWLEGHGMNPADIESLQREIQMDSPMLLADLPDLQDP
Chain of NAD(+) hydrolase SARM1 (Homo sapiens) (Q6SZW1 whole entry, looked up): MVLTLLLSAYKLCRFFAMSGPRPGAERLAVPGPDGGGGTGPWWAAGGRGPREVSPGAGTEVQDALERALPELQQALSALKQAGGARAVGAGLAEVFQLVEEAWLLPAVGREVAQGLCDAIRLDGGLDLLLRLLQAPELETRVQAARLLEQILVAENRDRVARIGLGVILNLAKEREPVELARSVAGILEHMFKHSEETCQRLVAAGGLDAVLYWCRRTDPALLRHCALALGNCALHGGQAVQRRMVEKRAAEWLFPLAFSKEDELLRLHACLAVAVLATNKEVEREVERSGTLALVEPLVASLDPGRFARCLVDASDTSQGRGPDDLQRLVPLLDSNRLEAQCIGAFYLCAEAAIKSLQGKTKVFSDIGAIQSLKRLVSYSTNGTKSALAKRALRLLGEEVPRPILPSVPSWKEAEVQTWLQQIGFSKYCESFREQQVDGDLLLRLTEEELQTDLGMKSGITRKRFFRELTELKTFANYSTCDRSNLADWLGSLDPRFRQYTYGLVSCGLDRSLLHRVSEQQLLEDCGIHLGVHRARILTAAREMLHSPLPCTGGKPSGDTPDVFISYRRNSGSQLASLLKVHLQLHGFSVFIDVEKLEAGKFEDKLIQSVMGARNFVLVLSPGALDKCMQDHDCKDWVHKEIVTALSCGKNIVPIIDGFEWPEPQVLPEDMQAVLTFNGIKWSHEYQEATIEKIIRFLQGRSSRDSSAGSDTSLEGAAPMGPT

On to `C[N+](C)(C)CCOP(=O)([O-])OP(=O)(O)OC[C@H]1OC(n2ccc(N)nc2=O)[C@H](O)[C@@H]1O` (stereo partly drawn), for which, in [1], the parasite load remaining was 169% (inactive) and 55.3% (inactive). In addition, the viability in [1] was 92.4% and 97.3%. In test [2], the red/green cell ratio (normalised) was 1.29 (inactive). For the same molecule, the normalised cell number in test [2] (setting [16]) is 0.95; in test [2] (setting [17]), 1.22. The figures for the fold change in test [3] (setting [18]) and in test [3] (setting [19]) were 0.9 (inactive) and 4.71, respectively. Moreover, the cell count in test [3] (setting [20]) came out at 12600; in test [3] (setting [21]) it was 14000.

As to `CCCCCCCCCCC[C@@H](C[C@H]1OC(=O)[C@H]1CCCCCC)OC(=O)[C@@H](CC(C)C)NC=O`, the parasite load remaining in test [1] is 118% (inactive) and 62.8% (inactive). For the same molecule, the viability in test [1] was 86.3% and 114%. Also, the red/green cell ratio (normalised) in test [2] was 1.11 (inactive). Also, the normalised cell number in test [2] (setting [16]) is 0.96; in [2] (setting [17]), 1.07. The fold change in test [3] (setting [18]) is 0.887 (inactive); in test [3] (setting [19]), 2. Besides, the cell count was determined as 11500 in test [3] (setting [20]) and 13000 in [3] (setting [21]).

As to `C[C@H](N[C@@H](CCc1ccccc1)C(=O)O)C(=O)N1CCC[C@H]1C(=O)O`, the red/green cell ratio (normalised) in [2] is 0.88 (inactive). Further, the normalised cell number in test [2] (setting [16]) was 1.17; in test [2] (setting [17]) it was 1.03. In addition, the z-score in test [4] (MELAS cybrid survival, CellTiter-Glo 48 h, stronger effect = higher value) was 0.249 (inactive); in test [4] (Rieske KO mouse fibroblast survival, CellTiter-Glo 72 h), -0.206.

Take `OC[C@@H](O)C(O[C@@H]1O[C@H](CO)[C@H](O)[C@H](O)[C@H]1O)[C@H](O)[C@@H](O)CO` (stereo partly drawn): in [1], the parasite load remaining was 63.4% (inactive). The viability in test [1] is 99.9%. Moreover, in test [2], the red/green cell ratio (normalised) was 1.21 (inactive). In addition, the values for the normalised cell number in [2] (setting [16]) and in test [2] (setting [17]) were 0.87 and 1.06, respectively. Further, the fold change in test [3] (setting [18]) was 0.87 (inactive); in [3] (setting [19]), 4.32. For the same molecule, the cell count in test [3] (setting [20]) stood at 11300; in test [3] (setting [21]), 13000.

On to `CC(C)(Oc1ccc(C(=O)c2ccc(Cl)cc2)cc1)C(=O)O`, for which, in test [2], the red/green cell ratio (normalised) was 1.11 (inactive). Also, the normalised cell number in test [2] (setting [16]) came out at 1.09; in [2] (setting [17]), 1.21. Moreover, the remaining NAD in [5] was 10 nM (inactive).

With `CC1OC1P(=O)(O)O` (stereo not drawn), the inhibition in test [6] is -3.29%. In [7], the score is 1.42. The molecule further gave a rescue above control in [8] of 16.3. Moreover, the cytochrome c release ratio in test [9] amounted to 6.79. Further, the inhibition of aggregation in test [10] worked out at 83.9%. For the same molecule, in test [11], the glutamate uptake change is -1.38%. Besides, in test [12], the inclusion score was 2. The same molecule yielded an aggregation suppression score in test [13] of 1.43. Moreover, in test [1], the parasite load remaining was 59.9% (inactive) and 33.6% (inactive); the viability is 74.5% and 90.1%. Besides, the red/green cell ratio (normalised) in test [2] was 1.09 (inactive). Besides, the normalised cell number in [2] (setting [16]) amounted to 1.06. The same molecule displayed a normalised cell number in test [2] (setting [17]) of 1.16. The result in [14] was inactive.

For the molecule `COc1ccc(/C=C/C(=O)c2cc(O)ccc2O)cc1`, the red/green cell ratio (normalised) in [2] is 0.92 (inactive). Besides, the normalised cell number in test [2] (setting [16]) came out at 1.12; in [2] (setting [17]), 1.03. In addition, the luciferase signal in test [15] is 80 AU (inactive).

As to `S=c1ccss1`, the red/green cell ratio (normalised) in [2] was 1.04 (inactive). Also, the normalised cell number in test [2] (setting [16]) was 1.15; in test [2] (setting [17]) it was 1.2. Besides, the luciferase signal in test [15] was 52 AU (inactive).
